Test results published in PubChem BioAssay.
The source made the active and inactive calls.

Experiments:
[1] = tested on: PRMT1 (protein arginine N-methyltransferase 1); test: small molecules binding arginine methyltransferase PRMT1 – biochemical, small-molecule microarray, 635 nm fluorescence, primary screen (AID 1088); conditions: higher = more signal;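 further: binding of Prmt1 protein to compounds spotted on small-molecule microarray slides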
[2] = growth effects on S. cerevisiae YJM789 – YJM789 clinical isolate, OD600, 24 h, basal, primary screen (AID 1089); conditions: higher = more signal, called active from +8 up or from −8 down;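 further: growth of clinical yeast isolate S. cerevisiae YJM 789 seeded 1000 cells per well; test concentration not given here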
[3] = S. pombe growth modifiers, basal conditions – strain 972, OD600, 24 h, no modulator, primary screen (AID 1090);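 further: basal condition with compound alone and no growth modifier present; test concentration not given here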; conditions: S. pombe 972 growth, higher = more signal, called active from +8 up or from −8 down
[4] = budding yeast growth modifiers under rapamycin – strain BY4716, OD600, 96 h, primary screen (AID 1091); further: test concentration not given here; conditions: S. cerevisiae BY4716 + rapamycin, higher = more signal, called active from +8 up or from −8 down
[5] = molecular target: Torsin-1A-interacting protein 2 (Homo sapiens) (UniProt Q8NFQ8); test: small molecules binding lysate-expressed LULL1 – cell lysate, human LULL1 lysate, 635/667 nm fluorescence, primary screen (AID 1092); conditions: small-molecule microarray, hLULL1 lysate binding, 635 nm fluorescence; higher = more signal;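 further: probe is lysate of COS7 cells overexpressing human LULL1; score merges per-feature 667 nm fluorescence with signal-to-noise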
[6] = optical density change of DRC41 E. coli – strain DRC41, OD650, 24 h, E. coli filamentation project, primary screen (AID 1093);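 further: MC1000 strain lacking acrAB efflux and sulA so SOS filamentation is blocked; test concentration not given here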; conditions: E. coli DRC41 growth, higher = more signal, called active from +8 up or from −8 down
[7] = probe aLefty2 binding to arrayed compounds – biochemical, biotinylated probe, 635/667 nm fluorescence, primary screen (AID 1094); conditions: small-molecule microarray, higher = more signal;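 further: score merges spot fluorescence near 667 nm with spot signal-to-noise ratio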
[8] = tested on: Noggin (protein binding on small-molecule microarray); test: small molecules binding Noggin protein – biochemical, 635/667 nm fluorescence, primary screen (AID 1095); conditions: 635 nm fluorescence, higher = more signal;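 further: score merges 667 nm feature fluorescence with signal to noise over triplicate slides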
[9] = molecular target: Neurogenic locus notch homolog protein 3 (Homo sapiens) (UniProt Q9UM47); test: small molecules binding NOTCH3 protein – biochemical, 635/667 nm fluorescence, primary screen (AID 1096); conditions: small-molecule microarray, 635 nm fluorescence, higher = more signal
[10] = probe aEGFR binding to arrayed compounds – biochemical, biotinylated probe, 635/667 nm fluorescence, primary screen (AID 1097); conditions: small-molecule microarray, higher = more signal;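 further: probe is a biotinylated anti-EGFR antibody binding compounds printed on slides; score combines fluorescence near 667 nm and signal to noise of each spot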

Neurogenic locus notch homolog protein 3 (Homo sapiens), sequence (Q9UM47 whole entry, looked up): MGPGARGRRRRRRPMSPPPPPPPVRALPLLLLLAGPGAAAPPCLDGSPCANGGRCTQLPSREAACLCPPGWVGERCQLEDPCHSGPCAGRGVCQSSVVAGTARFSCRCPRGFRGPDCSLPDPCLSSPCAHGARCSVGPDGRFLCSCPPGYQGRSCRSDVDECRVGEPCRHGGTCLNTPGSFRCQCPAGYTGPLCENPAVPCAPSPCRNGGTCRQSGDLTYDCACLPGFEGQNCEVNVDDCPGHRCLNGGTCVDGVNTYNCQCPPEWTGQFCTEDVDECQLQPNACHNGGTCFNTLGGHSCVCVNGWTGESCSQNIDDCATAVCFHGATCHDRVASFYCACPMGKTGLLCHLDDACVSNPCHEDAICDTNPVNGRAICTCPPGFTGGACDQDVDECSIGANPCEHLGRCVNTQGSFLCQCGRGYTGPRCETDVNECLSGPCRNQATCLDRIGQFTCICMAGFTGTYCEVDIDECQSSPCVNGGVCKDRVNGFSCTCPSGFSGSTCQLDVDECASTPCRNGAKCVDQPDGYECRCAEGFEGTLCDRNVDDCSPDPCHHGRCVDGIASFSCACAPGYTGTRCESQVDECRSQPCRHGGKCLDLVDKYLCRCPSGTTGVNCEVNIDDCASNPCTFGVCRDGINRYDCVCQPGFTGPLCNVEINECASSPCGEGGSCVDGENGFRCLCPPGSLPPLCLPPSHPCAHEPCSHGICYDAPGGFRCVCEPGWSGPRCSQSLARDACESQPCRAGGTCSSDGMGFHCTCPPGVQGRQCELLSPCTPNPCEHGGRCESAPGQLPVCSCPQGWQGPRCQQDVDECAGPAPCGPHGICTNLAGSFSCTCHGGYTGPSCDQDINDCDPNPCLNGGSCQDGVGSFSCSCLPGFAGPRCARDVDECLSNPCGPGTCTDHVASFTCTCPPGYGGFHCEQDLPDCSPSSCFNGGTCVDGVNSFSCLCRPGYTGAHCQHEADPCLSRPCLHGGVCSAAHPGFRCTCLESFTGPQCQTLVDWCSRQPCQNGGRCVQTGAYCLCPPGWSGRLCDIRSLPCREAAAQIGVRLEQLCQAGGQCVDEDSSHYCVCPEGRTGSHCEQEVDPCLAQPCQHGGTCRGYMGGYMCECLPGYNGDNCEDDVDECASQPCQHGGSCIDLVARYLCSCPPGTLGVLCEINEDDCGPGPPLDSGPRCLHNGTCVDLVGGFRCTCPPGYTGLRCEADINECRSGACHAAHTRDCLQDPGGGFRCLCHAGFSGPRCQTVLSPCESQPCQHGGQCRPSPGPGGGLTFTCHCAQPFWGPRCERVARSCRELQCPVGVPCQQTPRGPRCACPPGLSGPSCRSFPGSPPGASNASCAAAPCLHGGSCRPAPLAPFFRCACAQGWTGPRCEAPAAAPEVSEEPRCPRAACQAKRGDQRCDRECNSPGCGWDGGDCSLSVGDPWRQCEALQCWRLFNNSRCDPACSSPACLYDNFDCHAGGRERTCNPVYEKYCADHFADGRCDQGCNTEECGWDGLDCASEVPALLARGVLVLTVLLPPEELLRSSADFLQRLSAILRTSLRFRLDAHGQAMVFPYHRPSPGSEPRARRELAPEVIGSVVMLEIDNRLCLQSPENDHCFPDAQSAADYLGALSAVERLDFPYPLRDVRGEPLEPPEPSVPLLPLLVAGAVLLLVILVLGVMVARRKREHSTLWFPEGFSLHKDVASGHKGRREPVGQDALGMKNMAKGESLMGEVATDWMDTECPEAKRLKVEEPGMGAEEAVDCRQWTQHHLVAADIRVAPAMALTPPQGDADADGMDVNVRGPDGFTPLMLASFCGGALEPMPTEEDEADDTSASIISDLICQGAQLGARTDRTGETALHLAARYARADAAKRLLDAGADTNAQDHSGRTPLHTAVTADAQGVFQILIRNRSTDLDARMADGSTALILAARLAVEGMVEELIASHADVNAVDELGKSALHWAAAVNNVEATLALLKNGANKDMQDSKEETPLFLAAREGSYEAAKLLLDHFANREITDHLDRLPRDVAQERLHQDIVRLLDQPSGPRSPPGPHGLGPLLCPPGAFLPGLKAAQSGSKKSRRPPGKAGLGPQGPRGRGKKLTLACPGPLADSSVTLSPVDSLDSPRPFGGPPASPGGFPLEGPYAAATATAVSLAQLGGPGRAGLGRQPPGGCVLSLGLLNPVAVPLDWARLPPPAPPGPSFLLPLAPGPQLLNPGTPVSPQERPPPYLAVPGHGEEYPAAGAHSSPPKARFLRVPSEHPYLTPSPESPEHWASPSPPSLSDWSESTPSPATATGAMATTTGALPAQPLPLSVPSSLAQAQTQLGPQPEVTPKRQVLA
Torsin-1A-interacting protein 2 (Homo sapiens), sequence (Q8NFQ8 whole entry, looked up): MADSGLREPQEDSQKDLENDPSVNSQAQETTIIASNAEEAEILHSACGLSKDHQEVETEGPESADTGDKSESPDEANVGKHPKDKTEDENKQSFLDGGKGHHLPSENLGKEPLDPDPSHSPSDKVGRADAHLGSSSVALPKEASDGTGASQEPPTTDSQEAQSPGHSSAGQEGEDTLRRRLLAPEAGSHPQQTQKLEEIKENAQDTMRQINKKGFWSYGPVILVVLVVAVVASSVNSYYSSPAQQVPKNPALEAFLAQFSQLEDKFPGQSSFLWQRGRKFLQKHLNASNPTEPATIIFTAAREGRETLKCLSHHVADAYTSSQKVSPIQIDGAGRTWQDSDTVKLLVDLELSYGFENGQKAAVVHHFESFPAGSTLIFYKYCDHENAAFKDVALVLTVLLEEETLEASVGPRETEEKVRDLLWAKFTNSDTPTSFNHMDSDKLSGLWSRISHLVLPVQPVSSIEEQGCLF

| SMILES | composite z-score [1] | z-score [2] | z-score [3] | z-score [4] | composite z-score [5] | z-score [6] | composite z-score [7] | composite z-score [8] | composite z-score [9] | composite z-score [10] |
| --- | --- | --- | --- | --- | --- | --- | --- | --- | --- | --- |
| COc1ccc([Si](C)(C)[C@@H]2[C@@H](CCO)O[C@]3(C(=O)N(Cc4ccc(N(C=O)c5ccccc5)cc4)c4ccccc43)[C@H]2C)cc1 | 0.883 | 1.47 (inactive) | 0.552 (inactive) | 25.3 (active) | 0.758 | 0.0689 (inactive) | 0.122 | 0.445 | 0.332 | -0.0466 |
| O=C(c1ccccc1)N1C(=O)[C@]2(COC(c3ccc(OCCCO)cc3)=N2)Cc2ccccc21 | 1.53 | -1.84 (inactive) | 0.901 (inactive) | 4.51 (inactive) | 3.17 | -0.178 (inactive) | 0.133 | 0.722 | 1.15 | -0.0989 |
| NCCCCCCNC(=O)[C@@H]1C[C@@H]2C(=O)NCC(=O)N2[C@@H]1c1ccc(O)cc1 | 1.56 | 0.0703 (inactive) | 0.467 (inactive) | -0.129 (inactive) | 1.01 | 1.1 (inactive) | -0.0324 | 1.58 | 1.07 | -0.0409 |
| Cc1ccc([C@@H]2C[C@@H](Sc3ccccc3)[C@H](C(=O)O)CN2S(=O)(=O)c2ccc(C)cc2)cc1 | 1.54 | -0.337 (inactive) | 0.565 (inactive) | -0.787 (inactive) | 3.53 | -0.773 (inactive) | 0.141 | 0.339 | 1.08 | 0.0082 |
| COc1ccc([Si](C)(C)[C@H]2[C@H](CCO)O[C@@]3(C(=O)N(Cc4ccc(N(C=O)c5ccccc5)cc4)c4ccccc43)[C@@H]2C)cc1 | 0.258 | 1.09 (inactive) | 0.302 (inactive) | 25.2 (active) | 1.12 | 0.759 (inactive) | -0.107 | 0.0352 | 0.033 | -0.162 |
| CN1C(=O)C2C=CC(C(O)c3ccco3)N(Nc3ccccc3)C2C1=O (stereo not given) | 0.941 | 0.312 (inactive) | 0.899 (inactive) | 1.74 (inactive) | 2.52 | -1.37 (inactive) | 0.0569 | 0.139 | 0.275 | -0.0976 |
| O=C1C[C@@](C(=O)NCCN2CCOCC2)(c2ccc([N+](=O)[O-])cc2)[C@@H](c2ccc(CO)cc2I)N1CC12CC3CC(CC(C3)C1)C2 | 1.54 | -24.9 (active) | -5.93 (inactive) | 0.0788 (inactive) | 3.2 | -0.981 (inactive) | -0.112 | 1.2 | 1.08 | -0.0381 |
| CCCC[C@@H]1C[C@H]1[C@@H](NC(=O)c1ccco1)c1ccccc1C(F)(F)F | -0.191 | 0.493 (inactive) | 1.13 (inactive) | -0.0491 (inactive) | 1.53 | -0.763 (inactive) | 1.36 | -0.339 | 0.453 | 0.856 |
| CCC[C@@H]1C[C@@]1(CCC)[C@@H](NC(=O)c1ccccc1)c1cccc(Cl)c1 | 0.596 | 1.47 (inactive) | 1.52 (inactive) | 2.12 (inactive) | 3.23 | -0.452 (inactive) | 0.497 | 0.149 | 1.15 | 0.913 |
| COC(=O)[C@H](Cc1ccccc1)N1CC2=C[C@@H](C3CC3)n3c(=O)n(C)c(=O)n3[C@H]2[C@@H]1[C@@H](O)Cc1ccccc1 | 1.06 | -0.973 (inactive) | -1.15 (inactive) | 0.0538 (inactive) | 2.88 | -0.89 (inactive) | -0.136 | 1.15 | 1.02 | 0.142 |
| Oc1ccc2cc[n+](Cc3sc4ccccc4c3Cl)cc2c1 | 0.599 | 0.0335 (inactive) | -1.43 (inactive) | 2.3 (inactive) | 3.37 | -1.82 (inactive) | 0.217 | 0.311 | 0.207 | -0.0409 |
| CCCCCN1CC=CC23O[C@@H]4/C=C\CCC(C)OC(=O)C4[C@H]2C(=O)N(C(C)CO)[C@@H]3C1=O (stereo not given in full) | 1.09 | 0.255 (inactive) | 0.117 (inactive) | -0.562 (inactive) | 2.37 | 0.123 (inactive) | -0.238 | 0.0805 | 0.385 | -0.168 |
| Cc1ccc(N2C(=O)c3ccccc3[C@@H](C(=O)NC3CC3)[C@@H]2c2ccc(CO)cc2)nc1 | -1.57 | -1.31 (inactive) | -0.916 (inactive) | -0.486 (inactive) | 2.35 | 0.387 (inactive) | 0.297 | -0.912 | -1.44 | -0.281 |
| C=CCN1C(=O)[C@]2(O[C@H](CCn3cc([C@H](O)c4ccccc4)nn3)[C@@H]([Si](C)(C)c3ccc(OC)cc3)[C@@H]2C)c2cc(N3CCC3=O)ccc21 | 0.942 | 0.487 (inactive) | 0.406 (inactive) | 2.47 (inactive) | 1.56 | 1.28 (inactive) | -0.0397 | 1.82 | 0.803 | -0.154 |
| [N-]=[N+]=NCc1ccccc1[C@@H]1OC(c2ccc(OCCCO)cc2)=N[C@]1(Cc1ccccc1)C(N)=O | 1.48 | -0.368 (inactive) | -2.27 (inactive) | -0.784 (inactive) | 3.36 | 0.455 (inactive) | 0.227 | 0.683 | 1.06 | 0.154 |
